In PubChem BioAssay (NCI):
The panel holds about 83,000 compounds, 20% with a hit somewhere; the sample as a whole holds those more often.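 In brief: 96-well plates, 48 h treatment, single concentration, percent growth endpoint.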 Activity calls are given as the source filed them. How the source made its calls: active means growth percent below 10; inactive means the rest.

How the values were obtained:
Assay in all cases: NCI-60 one-dose screen, 48 h (100 = growth as untreated, 0 = no growth, -100 = all killed)
Conditions in all cases: 10 µM unless noted
[1] = tested on: EKVX NSCLC
[2] = tested on: SN12C renal
[3] = tested on: UO-31 renal
[4] = tested on: TK-10 renal
[5] = tested on: ACHN renal
[6] = tested on: CAKI-1 renal
[7] = tested on: A498 renal
[8] = tested on: CCRF-CEM leukemia
[9] = tested on: MOLT-4 leukemia

Measured: growth

C1=CN2CC(c3ccccc3)=NNC2c2ccccc21 (centres undefined)
inactive: [1] 73.4% | [2] 88.8% | [3] 53.8% | [4] 120% | [5] 85.7% | [6] 65.2% | [7] 104% | [8] 88.3% | [9] 40.2%

C=C(C)[C@@H]1CC[C@]2(C(=O)OC)CC[C@]3(C)[C@H](CC[C@@H]4[C@@]5(C)C/C(=C/NC(N)=S)C(=O)C(C)(C)[C@@H]5CC[C@]43C)[C@@H]12
inactive: [1] 91.3% | [2] 58.9% | [3] 73.4% | [4] 111% | [5] 77.6% | [6] 66.4% | [7] 114% | [8] 84.7% | [9] 70.3%

O=C1/C(=C/c2cccs2)SC(=S)N1CCCN1CCOCC1
inactive: [1] 94.8% | [2] 83.3% | [3] 82.4% | [4] 122% | [5] 95.3% | [6] 91.5% | [7] 72.2% | [8] 87.5% | [9] 101%

Cc1nnc(-n2c(O)cc(=O)n(-c3ccccc3)c2=S)nc1/C=C/c1ccc(N(C)C)cc1
inactive: [1] 66.7% | [2] 65.3% | [3] 17.1% | [4] 28.1% | [5] 62% | [6] 23.4% | [7] 52.1% | [8] 52.5% | [9] 56.1%

CCOC(=O)c1c(C)c2c(n1C)CSc1cc(C(=O)c3ccccc3)c(=O)[nH]c1-2
inactive: [1] 71.8% [100 µM] | [2] 103% [100 µM] | [3] 84.7% [100 µM] | [4] 103% [100 µM] | [5] 84.9% [100 µM] | [6] 66% [100 µM] | [7] 87.7% [100 µM] | [8] 106% [100 µM] | [9] 87.3% [100 µM]

C=C1C(=O)O[C@H]2[C@H]1CC/C(COC(=O)NCc1ccc(Cn3c(=O)sn(CCI)c3=O)cc1)=C\CC[C@@]1(C)O[C@@H]21
inactive: [1] 91% | [2] 70.3% | [3] 68.3% | [5] 27.7% | [7] 120%
active: [4] 0.429% | [6] 7% | [8] -16.1% | [9] -6.69%

Cc1nn(-c2ccccc2)c(Oc2ccccn2)c1-c1nc2ccccc2s1
active: [9] -49.2%
inactive: [1] 90.4% | [2] 100% | [3] 88.2% | [4] 103% | [5] 98.3% | [6] 82.3% | [7] 106% | [8] 102%

O=S(=O)(NCCCNc1nccc(-c2c(-c3ccc(F)c(O)c3)nc3occn23)n1)c1ccccc1
inactive: [1] 101% | [2] 79.1% | [3] 75% | [4] 122% | [5] 70.1% | [6] 96.5% | [7] 101% | [8] 79.1% | [9] 78.2%

N#Cc1c(-c2ccc(Cl)cc2)nc(SCC(=O)NC2=NN=C(c3ccccc3)CS2)[nH]c1=O
inactive: [1] 86.2% | [2] 97.4% | [3] 71.2% | [4] 119% | [5] 88.9% | [6] 77% | [7] 97.6% | [8] 63.8% | [9] 90.4%

N#Cc1c(NC(=O)c2ccccc2)sc2c1CCC(=O)C2
inactive: [1] 21.7% | [2] 11.6% | [4] 39.5% | [7] 78.3%
active: [3] -16.4% | [5] 5.88% | [6] -27.3% | [8] 7.52% | [9] 8.12%

Cc1ccc(NC(=S)NNC(=S)NNc2ccccc2)cc1C
inactive: [1] 108% | [2] 101% | [3] 77.2% | [4] 104% | [5] 99.1% | [6] 95% | [7] 93.7% | [8] 44.4% | [9] 45%

O=C1c2ccc3c4ccc5c6c(ccc(c7ccc(c2c37)C(=O)N1CCC[P+](c1ccccc1)(c1ccccc1)c1ccccc1)c64)C(=O)N(CCC[P+](c1ccccc1)(c1ccccc1)c1ccccc1)C5=O
inactive: [1] 45.6% | [2] 70.5% | [3] 80.7% | [4] 141% | [5] 104% | [7] 78.1% | [9] 46.1%
active: [6] 0.659%

O=C(CCCCCCN1CC(=O)N2[C@H](c3cc(Br)cs3)c3[nH]c4ccccc4c3C[C@H]2C1=O)NO
inactive: [1] 75.4% | [2] 53.7% | [3] 39.6% | [4] 32% | [5] 47.8% | [6] 43.7% | [7] 58.6%
active: [9] 9.39%

CC(C)c1ccc(NC(=O)Nc2ccc(NC(=O)CCCC(=O)NOCc3ccccc3)cc2)cc1
inactive: [1] 105% | [2] 92.8% | [3] 85% | [4] 103% | [5] 87.4% | [6] 87.9% | [7] 96.4% | [8] 75.1% | [9] 71.1%
